In ChEMBL document CHEMBL3433997, “St. Jude Leishmania screening dataset” (2016):

What was measured:
Assay type in all cases: functional
[1] = target: Solute carrier family 2, facilitated glucose transporter member 1 (Homo sapiens) (UniProt P11166); assay: ST_JUDE_LEISH: Cytotoxicity at 2uM final concentration against transgenic Leishmania Mexicana promastigotes LmGLUT1 that are glucose transport deficient and complemented with the human glucose transporter GLUT1. Activity is measured by DNA content using SYBR green in vitro
[2] = target: Hexose transporter 1 (Plasmodium falciparum) (UniProt O97467); assay: ST_JUDE_LEISH: Cytotoxicity at 2uM final concentration against transgenic Leishmania Mexicana promastigotes LmPfHT that are glucose transport deficient and complemented with the Plasmodium falciparum hexose transporter. Activity is measured by DNA content using SYBR green in vitro
[3] = target: Glucose transporter (Leishmania mexicana) (UniProt O61059); assay: ST_JUDE_LEISH: Cytotoxicity at 2uM final concentration against transgenic Leishmania Mexicana promastigotes LmGT2 that are glucose transport deficient and complemented with the L. Mexicana glucose transporter 2. Activity is measured by DNA content using SYBR green in vitro

Solute carrier family 2, facilitated glucose transporter member 1 (Homo sapiens), sequence (P11166 whole entry): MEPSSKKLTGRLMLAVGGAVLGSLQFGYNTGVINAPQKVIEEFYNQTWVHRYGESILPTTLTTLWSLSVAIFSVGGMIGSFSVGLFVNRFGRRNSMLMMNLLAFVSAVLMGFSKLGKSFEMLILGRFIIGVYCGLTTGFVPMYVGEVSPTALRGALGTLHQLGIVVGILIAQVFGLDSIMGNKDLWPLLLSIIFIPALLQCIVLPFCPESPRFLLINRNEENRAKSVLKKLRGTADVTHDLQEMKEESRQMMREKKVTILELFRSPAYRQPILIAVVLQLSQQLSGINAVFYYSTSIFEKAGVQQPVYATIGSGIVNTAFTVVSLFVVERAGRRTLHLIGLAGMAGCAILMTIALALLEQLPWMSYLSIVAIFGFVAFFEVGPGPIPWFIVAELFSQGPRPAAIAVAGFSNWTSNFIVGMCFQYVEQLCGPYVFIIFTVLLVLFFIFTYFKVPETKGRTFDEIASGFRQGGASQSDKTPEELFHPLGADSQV

Structure (SMILES) | inhibition [1] [%] | inhibition [2] [%] | inhibition [3] [%]
Cc1cc(N[C@@H](Cc2ccccc2)C(=O)NC2CCCC2)nc(NCc2ccccc2C)n1 | 6.22 | 6.32 | 4.04
O=C(/C=C/c1ccccc1)N1CCOC(CCN2CCC(c3ccccc3)CC2)(c2ccc(Cl)c(Cl)c2)C1 (stereo unspecified) | 13.3 | 7.51 | 7.43
COc1ccc(CN2CCC(NCc3cccc(C(F)(F)F)c3)CC2)cc1 | 13.2 | 4.48 | 9.6
O=C(Nc1ccc(Br)cc1)N(CCN1CCOCC1)CC(O)COc1ccc(Cl)c(F)c1 (stereo unspecified) | -0.94 | -1.53 | 1.5
O=S(=O)(c1ccc2cc[nH]c2c1)N1CCC[C@@H]1CCN1CCC(c2c[nH]c3cnccc23)CC1 | 3.4 | 2.78 | 2.1
O=C(N[C@H]1CCN(Cc2ccc(OCCCN3CCCCC3)cc2)C1)c1ccc2ccccc2c1 | 4.56 | 6.47 | 2.1
O=C(CN1CCCC1)Nc1cccc(C(=O)Nc2cccc(C(F)(F)F)c2)c1 | 1.71 | 1.57 | 3.18
Cc1nc(C)c(CC(=O)Nc2cccc(-c3cccc(-c4nc5cccc(C)c5[nH]4)c3)c2)s1 | -1.73 | -0.36 | -0.58
COc1ccc(CCc2ccc(-c3c(C)[nH]c(C)c(Cl)c3=O)cc2)cc1OC | 12 | 11 | 10.6
CC(=O)Nc1ccccc1OCc1cc2cc(C(=O)N3CCC(N4C(=O)OCc5ccccc54)CC3)ccc2o1 | 4.21 | 2.89 | 4.49
CCc1ccc(CN2CCC(CNC(=O)c3cc(-c4cccc(C(F)(F)F)c4)cs3)C2)cc1 (stereo unspecified) | -2.78 | -0.98 | -1.61
Cc1ccc2[nH]c(C)cc(=NN=Cc3ccc(Cl)cc3)c2c1 | -0.11 | 0.61 | -1.26
